Data from PubChem BioAssay AID1159580 (chemical genetic matrix, 2015).
The campaign covered roughly 5,500 compounds. About 2,000 (36%) were called active. Another 18% or so got no clear call; they are omitted. No stated cut-off is given here; in the data, active means normalized growth mostly below about 0.91 (no sharp cut-off); inconclusive means no clear call, values can overlap the other calls; inactive means mostly above about 0.92. The list shows a part of the results.

Assay: chemical genetic growth profiling, strain panel (AID 1159580);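 further: tested at 20 µM; growth read once vehicle control cultures reached saturation at 30 °C; 1 = growth at the plate median or of vehicle wells; lower values mean less growth of the strain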
Settings: S. cerevisiae deletion strains, growth OD

Measured: normalized growth

NNC(=O)COc1ccc(C2SCCS2)cc1
inactive: locus YBL105C, strain PKC1, hits give low values 0.962 | locus YBR135W, strain CKS1, hits give low values 0.954 | locus YBR136W, strain MEC1, hits give low values 0.986 | locus YBR160W, strain CDC28, hits give low values 0.96 | locus YDL017W, strain CDC7, hits give low values 0.971 | locus YDL028C, strain MPS1, hits give low values 0.964 | locus YDL108W, strain KIN28, hits give low values 0.97 | locus YDR052C, strain DBF4, hits give low values 0.969 | locus YDR226W, strain ADK1, hits give low values 0.962 | locus YFR003C, strain YPI1, hits give low values 0.974 | locus YFR028C, strain CDC14, hits give low values 0.973 | locus YIL147C, strain SLN1, hits give low values 0.969 | locus YJR016C, strain ILV3, hits give low values 0.939 | locus YKL193C, strain SDS22, hits give low values 0.927 | locus YMR001C, strain CDC5, hits give low values 0.95 | locus YNL006W, strain LST8, hits give low values 0.945 | locus YNL161W, strain CBK1, hits give low values 0.941 | locus YNL222W, strain SSU72, hits give low values 0.934 | locus YOR329C, strain SCD5, hits give low values 0.972 | locus YPL209C, strain IPL1, hits give low values 0.965 | locus YPR025C, strain CCL1, hits give low values 0.954
active: locus YDL101C, strain DUN1, hits give low values 0.337 | locus YDL214C, strain PRR2, hits give low values 0.16 | locus YDR477W, strain SNF1, hits give low values 0.197 | locus YER123W, strain YCK3, hits give low values 0.148 | locus YER133W, strain GLC7, hits give low values 0.4 | locus YFR019W, strain FAB1, hits give low values 0.144 | locus YGR040W, strain KSS1, hits give low values 0.233 | locus YGR052W, strain FMP48, hits give low values 0.152 | locus YGR092W, strain DBF2, hits give low values 0.13 | locus YHR030C, strain SLT2, hits give low values 0.104 | locus YHR079C, strain IRE1, hits give low values 0.127 | locus YHR082C, strain KSP1, hits give low values 0.188 | locus YHR205W, strain SCH9, hits give low values 0.162 | locus YJL095W, strain BCK1, hits give low values 0.128 | locus YJL157C, strain FAR1, hits give low values 0.163 | locus YJR066W, strain TOR1 (second series), hits give low values 0.156 | locus YJR066W, strain TOR1, hits give low values 0.159 | locus YKL048C, strain ELM1, hits give low values 0.215 | locus YKL067W, strain YNK1, hits give low values 0.141 | locus YKL101W, strain HSL1, hits give low values 0.153 | locus YKL203C, strain TOR2, hits give low values 0.209 | locus YLR113W, strain HOG1, hits give low values 0.171 | locus YLR133W, strain CKI1, hits give low values 0.194 | locus YLR403W, strain SFP1, hits give low values 0.152 | locus YML070W, strain DAK1, hits give low values 0.145 | locus YMR205C, strain PFK2 (second series), hits give low values 0.151 | locus YMR277W, strain FCP1, hits give low values 0.85 | locus YNL020C, strain ARK1, hits give low values 0.195 | locus YNL183C, strain NPR1, hits give low values 0.187 | locus YNL207W, strain RIO2, hits give low values 0.829 | locus YNL307C, strain MCK1 (second series), hits give low values 0.157 | locus YOL136C, strain PFK27, hits give low values 0.159 | locus YOR061W, strain CKA2, hits give low values 0.115 | locus YOR119C, strain RIO1, hits give low values 0.183 | locus YOR231W, strain MKK1, hits give low values 0.159 | locus YPL031C, strain PHO85, hits give low values 0.201 | locus YPL153C, strain RAD53, hits give low values 0.181 | locus YPL204W, strain HRR25, hits give low values 0.234 | locus YPL256C, strain CLN2, hits give low values 0.173 | locus YPR106W, strain ISR1, hits give low values 0.575 | locus YPR111W, strain DBF20, hits give low values 0.608 | strain NNK1, hits give low values 0.24
